The whole screen tested about 39,000 compounds, of which about 3,300 (8.5%) were called active. What follows is part of a selection rich in actives, with near analogues and random picks from the rest.

The assay concerns HepG2. The experiment in a line: cytotoxicity call (relative viability < 0.9). The conditions noted are these: 10 µM.
For the molecule `C[C@@H]1CCCCO[C@@H](CN(C)S(=O)(=O)c2ccccc2)[C@H](C)CN([C@H](C)CO)C(=O)c2cc(NS(C)(=O)=O)ccc2O1`, the cytotoxicity call is “inactive”. For the molecule `C[C@H](CO)N1C[C@H](C)[C@@H](CN(C)S(C)(=O)=O)OCCCC[C@H](C)Oc2ccc(NS(C)(=O)=O)cc2C1=O`, the cytotoxicity call is “inactive”.

As to `c1cnc2nccn2c1`, the cytotoxicity call was “inactive”. With `C[C@@H]1CN([C@@H](C)CO)S(=O)(=O)c2ccc(C#CC(C)(C)O)cc2O[C@H]1CN(C)Cc1ccccc1`, the cytotoxicity call is “inactive”. Take `COC(=O)Nc1nc2cc(C(=O)c3ccc(F)cc3)ccc2[nH]1`: the cytotoxicity call was “active”. The entry for `COc1ccc(-c2oc3cc(O[C@H]4O[C@H](CO)[C@@H](O)[C@H](O)[C@H]4O)c(OC)c(O)c3c(=O)c2OC)cc1O` is “inactive”; for `COC(=O)[C@@H](NC(=O)Cn1cc(C(=O)NO)nn1)c1ccccc1` it is “active”; for `C[C@@H]1CN([C@H](C)CO)C(=O)Cc2cc(NC(=O)C3CC3)ccc2O[C@H]1CN(C)Cc1ccc(Oc2ccccc2)cc1` it is “inactive”. The entry for `O=S(=O)(O)c1cc(O)ccc1O` is “active”.

In the case of `COC(=O)CCc1c(c/2[nH]c1/C=C/1\N=C(/C=C/3\N=C(/C=C/4\N/C(=C2)[C@]2(C)[C@H](C(=O)OC)C(=CC=C42)C(=O)OC)C(=C3C=C)C)C(=C1CCC(=O)O)C)C`, the cytotoxicity call was “active”.

On to `C[C@H]1CCCCO[C@@H](CN(C)Cc2ccc(C(=O)O)cc2)[C@@H](C)CN([C@@H](C)CO)C(=O)c2cc(NC(=O)C3CCCCC3)ccc2O1`, for which the cytotoxicity call is “inactive”. For the molecule `C[C@H]1CN([C@@H](C)CO)C(=O)Cc2cc(NC(=O)Nc3ccc(C(F)(F)F)cc3)ccc2O[C@H]1CN(C)Cc1ccc(-c2ccccc2)cc1`, the cytotoxicity call was “active”.

Regarding `C[C@@H]1CN([C@@H](C)CO)C(=O)c2ccccc2-c2ccccc2CO[C@@H]1CN(C)Cc1cccc(C(F)(F)F)c1`, the cytotoxicity call is “inactive”. The entry for `CC(C)CC(NC(=O)C(C)NC(=O)CNC(=O)C(NC=O)C(C)C)C(=O)NC(C)C(=O)NC(C(=O)NC(C(=O)NC(C(=O)NC(Cc1c[nH]c2ccccc12)C(=O)NC(CC(C)C)C(=O)NC(Cc1c[nH]c2ccccc12)C(=O)NC(CC(C)C)C(=O)NC(Cc1c[nH]c2ccccc12)C(=O)NC(CC(C)C)C(=O)NC(Cc1c[nH]c2ccccc12)C(=O)NCCO)C(C)C)C(C)C)C(C)C` (stereo not given) [GRAMICIDIN (gramicidin A shown) ] is “active”; for `C[C@@H]1CN([C@H](C)CO)C(=O)c2cc(NS(=O)(=O)c3cn(C)cn3)ccc2O[C@@H](C)CCCCO[C@@H]1CN(C)S(=O)(=O)c1cccs1` it is “inactive”. For the molecule `Cc1noc(C)c1NC(=O)N(C)C[C@H]1Oc2ccc(NC(=O)Nc3ccc(C(F)(F)F)cc3)cc2C(=O)N([C@@H](C)CO)C[C@H]1C`, the cytotoxicity call is “inactive”.

`C[C@H](CO)N1C[C@H](C)[C@H](CN(C)C(=O)c2ccccc2)OCCCC[C@H](C)Oc2ccc(NC(=O)c3ccccc3)cc2C1=O`: the cytotoxicity call was “inactive”. The entry for `O=S(=O)(c1cccc(OC(F)F)c1)N1[C@@H]2CC[C@@H](C2)[C@H]1c1nc2cccc(OCc3ccccc3)c2[nH]1` is “inactive”; for `Cc1ccc(S(=O)(=O)Nc2ccc3c(c2)C(=O)N([C@H](C)CO)C[C@H](C)[C@H](CN(C)C(=O)Nc2ccc(C(F)(F)F)cc2)OCCCC[C@@H](C)O3)cc1` it is “inactive”; for `C[C@@H]1CCCCO[C@H](CN(C)S(=O)(=O)c2cccs2)[C@@H](C)CN([C@H](C)CO)C(=O)c2cc(NC(=O)Nc3ccccc3)ccc2O1` it is “inactive”. For the molecule `C[C@H](CO)N1C[C@H](C)[C@H](CN(C)Cc2ccc(C(F)(F)F)cc2)Oc2ccc(NS(=O)(=O)c3ccc(Cl)cc3)cc2C1=O`, the cytotoxicity call is “active”. `CO[C@H]1CN(C)C(=O)c2ccc(NC(=O)c3ccc(F)cc3)cc2OC[C@H](C)N(C(=O)CN(C)C)C[C@@H]1C`: the cytotoxicity call was “inactive”. In the case of `CC(C)(C)[S@@](=O)N1Cc2cc(C(=O)N[C@H]3CCN(Cc4ccccc4)C3)nc(-c3cccc(-c4cccnc4)c3)c2[C@H]1CCO`, the cytotoxicity call was “inactive”. With `C[C@@H]1CN([C@H](C)CO)C(=O)Cc2cc(NC(=O)Nc3ccc(F)cc3)ccc2O[C@@H]1CN(C)C(=O)Nc1ccc(C(F)(F)F)cc1` the entry was “inactive”; with `COc1ccc(S(=O)(=O)Nc2ccc3c(c2)C(=O)N([C@@H](C)CO)C[C@H](C)[C@@H](CN(C)S(=O)(=O)c2ccc(OC)cc2)O3)cc1`, “inactive”; with `CCS(=O)(=O)N1C[C@]2(CCN(CC2)C(=O)Cc2ccccc2)c2c(n(c3cc(ccc23)OC)C)[C@@H]1CO`, “inactive”. For the molecule `COC(=O)c1cccc(C(=O)OC)n1`, the cytotoxicity call was “inactive”. Consider `CS(=O)(=O)NC[C@@]12COC[C@H]1CN(C(=O)c1cnccn1)C2`, for which the cytotoxicity call is “inactive”.

For the molecule `COc1ccc(NC(=O)N(C)C[C@H]2OCCCC[C@H](C)Oc3ccc(NC(=O)Cc4ccccc4)cc3C(=O)N([C@@H](C)CO)C[C@H]2C)cc1`, the cytotoxicity call was “inactive”. In the case of `CC(=O)N[C@@H](Cc1ccccc1)C(=O)NN`, the cytotoxicity call is “inactive”.

In the case of `C[C@@H]1CCCCO[C@@H](CN(C)Cc2ccc3c(c2)OCO3)[C@H](C)CN([C@H](C)CO)C(=O)c2cc(NC(=O)Nc3cccc4ccccc34)ccc2O1`, the cytotoxicity call is “active”. Regarding `Cc1noc(C)c1S(=O)(=O)Nc1ccc2c(c1)CC(=O)N([C@H](C)CO)C[C@H](C)[C@H](CN(C)S(C)(=O)=O)O2`, the cytotoxicity call is “inactive”.

Consider `C[C@H]1CN([C@@H](C)CO)S(=O)(=O)c2ccc(-c3ccc(C(=O)N(C)C)cc3)cc2O[C@@H]1CN(C)C(=O)C1CCOCC1`, for which the cytotoxicity call is “inactive”.

`C[C@H](CO)N1C[C@H](C)[C@@H](CN(C)Cc2ccc(Cl)c(Cl)c2)Oc2ccc(NS(=O)(=O)c3ccc(Cl)cc3)cc2CC1=O`: the cytotoxicity call was “inactive”.

For the molecule `C[C@H](CO)N1C[C@H](C)[C@H](CN(C)Cc2ccc(Cl)c(Cl)c2)OCCCC[C@H](C)Oc2ccc(NC(=O)c3ccccc3)cc2C1=O`, the cytotoxicity call is “inactive”.

On to `COc1ccc(CN(C)C[C@@H]2OCCCC[C@@H](C)Oc3ccc(NC(=O)Nc4ccc5c(c4)OCO5)cc3C(=O)N([C@@H](C)CO)C[C@@H]2C)cc1`, for which the cytotoxicity call is “active”. On to `CN(CCCCCCCCCCN(C)C(=O)Oc1cccc([N+](C)(C)C)c1)C(=O)Oc1cccc([N+](C)(C)C)c1`, for which the cytotoxicity call is “inactive”.

In the case of `CNC(=O)CN(C#N)c1nc(C)cc(C)n1`, the cytotoxicity call was “inactive”. As to `O=C(O)Cn1nnnc1-c1ccc(F)cc1`, the cytotoxicity call was “inactive”. Turning to `C[C@@H]1CCCCO[C@@H](CN(C)S(=O)(=O)c2ccc(F)cc2)[C@H](C)CN([C@H](C)CO)C(=O)c2cc(NC(=O)Nc3ccc(F)cc3)ccc2O1`, the cytotoxicity call was “active”.

Turning to `CC(C)NC(=O)N(C)C[C@@H]1OCCCC[C@@H](C)Oc2ccc(NC(=O)Nc3ccccc3)cc2C(=O)N([C@H](C)CO)C[C@@H]1C`, the cytotoxicity call was “inactive”. Turning to `Cc1noc(C)c1NC(=O)Nc1ccc2c(c1)C(=O)N([C@H](C)CO)C[C@H](C)[C@@H](CN(C)S(=O)(=O)c1cn(C)cn1)O2`, the cytotoxicity call is “inactive”.

Take `CC(C)NC(=O)N(C)C[C@@H]1Oc2ccc(NC(=O)CCC(F)(F)F)cc2C(=O)N([C@H](C)CO)C[C@H]1C`: the cytotoxicity call was “inactive”. The entry for `C[C@H](CO)N1C[C@H](C)[C@H](CN(C)S(=O)(=O)c2ccc(Cl)cc2)OCCCC[C@H](C)Oc2ccc(NS(=O)(=O)c3ccc(F)cc3)cc2C1=O` is “active”; for `C[C@H]1CN([C@@H](C)CO)C(=O)c2cccc(NC(=O)NC3CCCCC3)c2O[C@@H]1CN(C)Cc1ccc(Oc2ccccc2)cc1` it is “inactive”. For `O=C(O)C[C@@H]1C(=O)O[C@H]2[C@@H](OC(=O)c3cc(O)c(O)c(O)c3)[C@H](OC(=O)c3cc(O)c(O)c4c3[C@H]1[C@H](O)C(=O)O4)[C@H](OC(=O)c1cc(O)c(O)c(O)c1)O[C@@H]2COC(=O)c1cc(O)c(O)c(O)c1`, the cytotoxicity call was “active”.

On to `Cc1ccc2nc(-c3ccc(/N=C\c4ccc[nH]4)cc3)sc2c1`, for which the cytotoxicity call was “active”. Regarding `O=c1ccn([C@H]2O[C@H](CO)[C@@H](O)[C@@H]2O)c(=S)[nH]1`, the cytotoxicity call was “active”. With `C[C@@H]1CN([C@H](C)CO)C(=O)c2cc(NC(=O)NC3CCCCC3)ccc2O[C@@H](C)CCCCO[C@H]1CN(C)C(=O)Nc1ccc(F)cc1` the entry was “inactive”.

Turning to `N=c1c(C(=O)NC[C@H]2CCCO2)cc2c(=O)n3ccccc3nc2n1CCCN1CCOCC1`, the cytotoxicity call was “inactive”.

On to `C[C@H]1CN([C@@H](C)CO)C(=O)Cc2cc(NS(=O)(=O)c3ccc(F)cc3)ccc2O[C@H]1CN(C)Cc1ccc(Oc2ccccc2)cc1`, for which the cytotoxicity call was “active”. With `C[C@@H]1CN([C@@H](C)CO)C(=O)c2cc(NC(=O)Nc3cccc4ccccc34)ccc2O[C@@H](C)CCCCO[C@H]1CN(C)C(=O)NC1CCCCC1`, the cytotoxicity call was “inactive”.

As for `Cc1noc(C)c1NC(=O)Nc1ccc2c(c1)CC(=O)N([C@@H](C)CO)C[C@@H](C)[C@H](CN(C)C(=O)NC(C)C)O2`, the cytotoxicity call is “inactive”. With `C[C@@H]1CN([C@@H](C)CO)C(=O)c2cc(NS(=O)(=O)c3cccs3)ccc2O[C@@H](C)CCCCO[C@@H]1CN(C)C(=O)NC1CCCCC1`, the cytotoxicity call is “inactive”. The entry for `COc1ccc(S(=O)(=O)Nc2ccc3c(c2)C(=O)N([C@@H](C)CO)C[C@H](C)[C@@H](CN(C)Cc2ccc(Cl)c(Cl)c2)OCCCC[C@@H](C)O3)cc1` is “active”. With `C[C@@H]1CN([C@H](C)CO)C(=O)c2cc(NS(=O)(=O)c3cccs3)ccc2O[C@@H](C)CCCCO[C@@H]1CN(C)S(=O)(=O)c1ccc(Cl)cc1` the entry was “active”. As to `COc1cccc(NC(=O)N[C@@H]2CC[C@H](CC(=O)N3CCN(C)CC3)O[C@@H]2CO)c1`, the cytotoxicity call was “inactive”. `C[C@H]1CCCCO[C@@H](CN(C)C(=O)NC2CCCCC2)[C@@H](C)CN([C@@H](C)CO)C(=O)c2cc(NS(=O)(=O)c3cccs3)ccc2O1`: the cytotoxicity call was “inactive”. In the case of `C[C@@H]1CN([C@@H](C)CO)C(=O)c2cccc(NC(=O)c3nc4ccccc4s3)c2O[C@H]1CN(C)Cc1ccc(-c2ccccc2)cc1`, the cytotoxicity call was “inactive”. On to `O=C(O)c1cc(O[C@@H]2O[C@H](CO)[C@@H](O)[C@H](O)[C@H]2O)c2ccccc2c1O`, for which the cytotoxicity call is “inactive”. For the molecule `Cc1ccc(S(=O)(=O)Nc2ccc3c(c2)C(=O)N([C@H](C)CO)C[C@@H](C)[C@H](CN(C)C(=O)Nc2cccc4ccccc24)OCCCC[C@@H](C)O3)cc1`, the cytotoxicity call was “active”. In the case of `CC(C)NC(=O)N(C)C[C@@H]1OCCCC[C@@H](C)Oc2ccc(NC(=O)Nc3ccc(C(F)(F)F)cc3)cc2C(=O)N([C@H](C)CO)C[C@@H]1C`, the cytotoxicity call was “inactive”. On to `C[C@@H]1CN([C@@H](C)CO)C(=O)c2cc(NC(=O)CCC(F)(F)F)ccc2O[C@@H](C)CCCCO[C@H]1CN(C)Cc1ccc2c(c1)OCO2`, for which the cytotoxicity call was “inactive”. The entry for `C[C@@H]1CN([C@H](C)CO)C(=O)c2cc(NC(=O)Nc3cccc4ccccc34)ccc2O[C@H]1CN(C)Cc1ccccc1` is “inactive”; for `c1coc(CNC[C@H]2Cn3nncc3CO2)c1` it is “inactive”. With `COc1cccc(C)c1NC(=O)O[C@H]1[C@H](OC(=O)Nc2ccccc2-c2ccccc2)[C@H](OC(=O)Nc2ccccc2-c2ccccc2)[C@@H](OC)O[C@@H]1CO`, the cytotoxicity call is “inactive”. For the molecule `C[C@@H]1CN([C@H](C)CO)C(=O)Cc2cc(NC(=O)Nc3cccc4ccccc34)ccc2O[C@H]1CN(C)Cc1ccc(-c2ccccc2)cc1`, the cytotoxicity call was “inactive”. `CC(=O)NCc1c(I)c(NC(C)=O)c(I)c(C(=O)O)c1I`: the cytotoxicity call was “inactive”. For the molecule `CC(C)NC(=O)Nc1cccc2c1O[C@H](CN(C)C(=O)Nc1ccc3c(c1)OCO3)[C@H](C)CN([C@H](C)CO)C2=O`, the cytotoxicity call is “inactive”. As for `C[C@H](CO)N1C[C@H](C)[C@H](CN(C)C(=O)Nc2cccc3ccccc23)Oc2c(NC(=O)c3nc4ccccc4s3)cccc2C1=O`, the cytotoxicity call is “inactive”. As for `Cn1ccnc1C(=O)NCc1cnc2n1CCNCC2`, the cytotoxicity call was “inactive”. With `O=C1CCCSc2ccccc21` the entry was “inactive”; with `O=C(O)[C@H]1CCCC[C@@H]1C(=O)N1CCOCC1`, “inactive”; with `C[C@@H]1CN([C@@H](C)CO)C(=O)c2cccc(NS(=O)(=O)c3ccccc3)c2O[C@@H]1CN(C)Cc1ccc(Cl)c(Cl)c1`, “inactive”. With `CC(=O)c1cccc(C(F)(F)F)c1`, the cytotoxicity call was “inactive”.
